Compound activity deposited in PubChem by several laboratories.
TIM10 inh = inhibits growth of TIM10 yeast strain; AID 463195; inhibition, % at 10 µM; 1.4% of 330,000 active; S. cerevisiae TIM10 strain growth, BacTiter-Glo luminescence, 24 h;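 active means inhibition of 40% or more at the single tested concentration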;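 further: wild-type TIM10 isogenic control strain grown at permissive 25 °C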
tim10-1 inh = tim10-1 yeast growth inhibition; S. cerevisiae tim10-1 ts strain growth, BacTiter-Glo, 24 h; inhibition, % at 20 µM; 2.2% of 330,000 active;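 active means inhibition of at least 40%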;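 further: mutant grown at 25 °C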
tim23-1 inh = tim23-1 yeast growth inhibition; inhibition, % at 20 µM; AID 463212; S. cerevisiae tim23-1 growth, BacTiter-Glo luminescence, 24 h; 1.3% of 330,000 active;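 active means growth inhibition of the mutant yeast at or above 50%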;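 further: temperature-sensitive mutant grown at 25 °C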
PfHsp90 yeast 2 = inhibits growth of yeast expressing Plasmodium falciparum Hsp90. S. cerevisiae expressing PfHsp90, BacTiter-Glo ATP, 48 h; yeast lacking PDR1 and PDR3 efflux regulators. inhibition, % at 9.4 µM. 0.32% of 310,000 active. AID 504621;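 active means every replicate shows inhibition above about 80%, whatever the replicate mean, limit read from the data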
NALP1 inh = inhibitors of NALP1 inflammasome in yeast | S. cerevisiae NALP1/ASC/caspase-1 growth, X-gal OD620, 72 h | inhibition, % at 10 µM | 0.61% of 280,000 active; in the data active means inhibition mostly above about 24%, no sharp cut-off; inactive means mostly below about 32%
NALP3 yeast inh = inhibitors of NALP3 inflammasome in yeast | AID 2825 | 0.39% of 330,000 active | inhibition, % at 10 µM | Yeast reconstituted NLRP3/ASC/caspase-1, beta-gal luminescence, 24 h;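 active means inhibition of 50% or more; inactive means inhibition below 50%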
tim23-1 confirm = confirmation of tim23-1 mutant yeast growth inhibitors; shares compounds with tim23-1 inh; inhibition, % at 20 µM; 83% of 4,400 active; S. cerevisiae tim23-1 growth, BacTiter-Glo luminescence, 24 h;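 active means inhibition above about 39% in either of two replicate wells at 20 µM, limit read from the data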;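 further: temperature-sensitive tim23-1 mutant grown at 25 °C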
Large screens that a line does not name were inactive (follow-up assays come after a bar, where shown). The list is not random: actives were taken first. Their share in the collection is about 4.2%.

COc1ccc(-c2ccccc2[C@H]2[C@@H]3C=CC[C@@H](C)[C@@H]3C(=O)N2Cc2ccccc2)cc1	none (no result: NALP1 inh, NALP3 yeast inh)
COC(=O)c1ccc(C(C(=O)NC2CCCCC2)N(Cc2ccc(F)cc2)C(=O)Cc2cccs2)cc1 (stereo not given)	none
CCN(c1ccccc1)S(=O)(=O)c1cc2c3c(c1)CCN3C(=O)CC2	none (no result: NALP1 inh)
O=C(Nc1ccc2oc(Cc3ccc(Cl)cc3)nc2c1)c1cccnc1	tim23-1 inh 59 | tim23-1 confirm 54
Cc1cccc(C=Nc2ccc3c4c(cccc24)CC3)c1O	none
COc1ccccc1-c1cc(C(F)(F)F)nc(S(=O)(=O)CCCC(=O)O)n1	none (no result: PfHsp90 yeast 2)
O=C(CCl)c1ccc(Cc2ncc(C(F)(F)F)cc2Cl)s1	tim23-1 inh 52.0 (no result: PfHsp90 yeast 2) | tim23-1 confirm inactive
O=C(Nc1ccccc1)c1cc(-n2cnnc2)ccc1Cl	none
Cc1nc(-c2cnn(-c3ccccc3)c2)c2cc(C)oc2n1	tim23-1 inh 50.9 | tim23-1 confirm 44.8
CCCN(Cc1cc2cc(C)ccc2[nH]c1=O)C(=O)c1cccc([N+](=O)[O-])c1	none
c1ccc(CC(Nc2ccccn2)c2ccccc2)cc1 (stereo not given)	tim23-1 inh 52.0 | tim23-1 confirm 41.0
Cn1cc(Cl)c(C(=O)OCC(=O)c2ccccc2)n1	none
CCOc1ccc(-c2nc(N)ncc2Oc2ccc(OC)cc2)c(O)c1	tim23-1 inh 55.9 | tim23-1 confirm 62.5
COc1ccc(C2=NNC(c3cccs3)=Nc3ccc(OC)cc32)cc1	tim23-1 inh 60 | tim23-1 confirm 61
CSCCC(=O)NC1CCCN(CCc2ccccc2)C1 (stereo not given)	none
Cc1nc(C(F)(F)F)c(C(=O)N/N=C(\N)c2cccnc2)s1	none
COc1cc(S(=O)(=O)n2nnc3ccccc32)c(OC)cc1Cl	tim23-1 inh 61 | tim23-1 confirm 56
CC(OC(=O)c1ccc2c(c1)S(=O)(=O)c1ccccc1C2=O)C(N)=O (stereo not given)	none
O=C(N/N=C/c1ccc(O)c(O)c1)NC12CC3CC(CC(C3)C1)C2	none
CCN(CC)c1ccc(NC(=O)c2ccccc2Br)cc1S(=O)(=O)Nc1ccccc1OC	tim23-1 inh 50 | tim23-1 confirm 86
O=C(Oc1ccc2ccc(O)cc2c1)c1ccccc1Cl	tim23-1 inh 62.7 | tim23-1 confirm 51.9
NS(=O)(=O)c1ccc(N2N=C(c3ccccc3)CC2c2cccc(Cl)c2)cc1 (stereo not given)	tim23-1 inh 53 (no result: NALP1 inh, NALP3 yeast inh) | tim23-1 confirm inactive
Cc1ccc(Cn2c(C3CCCN3c3nc(-c4ccc(F)cc4)cs3)nc3cc(C(F)(F)F)ccc32)cc1 (stereo not given)	none (no result: NALP1 inh)
S=C(NCCSCc1ccccc1Cl)Nc1ccccc1	none (no result: NALP1 inh)
CCOC(=O)C1CCN(S(=O)(=O)c2c(Cl)ccc3nonc23)CC1	tim23-1 inh 65 | tim23-1 confirm 60
Cc1ccc(-c2nnc(NC3CCCC3)s2)cc1	tim23-1 inh 52.9 | tim23-1 confirm 41.8
O=C(NCc1cnc2ccccn12)C1CCC(=O)N(Cc2cccc(F)c2)C1 (stereo not given)	none
O=C(NC(=S)NC(=O)c1ccccc1F)c1ccccc1F	tim23-1 inh 54.1 | tim23-1 confirm 48.4
O=C(Nc1oc2ccccc2c(=O)c1-c1ccc(Br)cc1)c1ccco1	tim23-1 inh 52 | tim23-1 confirm 41
Cc1cccn2c(=O)c(/C=C(\C#N)C(=O)NCc3ccco3)c(N3CCCCCC3)nc12	tim23-1 inh 53.4 (no result: PfHsp90 yeast 2) | tim23-1 confirm 47.9
COc1ccc(Oc2coc3cc(OC(=O)c4cccs4)ccc3c2=O)cc1	none
COc1ccc(/C=c2\sc3nc(=O)c(C)nn3c2=O)c(OC)c1	tim23-1 inh 52.8 | tim23-1 confirm 38.5
COc1ccc(-c2c(C#CC(C)(C)O)c3ccccc3n2C)cc1	none (no result: NALP1 inh)
COc1ccc(S(=O)(=O)Nc2ccc(-n3cccc3)cc2)cc1	tim23-1 inh 55.2 | tim23-1 confirm 49.7
FC(F)(F)c1ccccc1-n1ccnc1	none (no result: NALP1 inh)
CC(=O)C[C@@H](O)CC(=O)[C@@H]1OC(=O)[C@H](C)C/C=C\Cc2ccccc21	none (no result: NALP1 inh)
Cc1cccc(C2=NN(c3ccccc3)[C@H](CO)[C@H]2c2ccc(F)cc2)c1	tim23-1 inh 51 (no result: NALP1 inh, NALP3 yeast inh) | tim23-1 confirm inactive
Cc1ccc(CNC(=O)CS(=O)(=O)c2cn(CC(=O)N3CCOCC3)c3ccccc23)cc1	none
C[C@@H]1CC=C[C@@H]2[C@H]1C(=O)N(Cc1ccccc1)[C@H]2c1ccccc1Br	tim23-1 inh 52 (no result: NALP1 inh, NALP3 yeast inh) | tim23-1 confirm inactive
CC(C(=O)Nc1ccc2c(c1)OCO2)N(C)CC(=O)Nc1ccc(Cl)cc1 (stereo not given)	none (no result: TIM10 inh, tim10-1 inh, tim23-1 inh, NALP1 inh, NALP3 yeast inh)
O=C(Nc1ccccc1N(C(=O)c1ccco1)S(=O)(=O)c1cccs1)c1ccco1	tim23-1 inh 54.1 | tim23-1 confirm 38.5
O=c1oc(-c2ccc([N+](=O)[O-])cc2)nc2ccccc12	none
COC(=O)c1[nH]c2cc(OC)ccc2c1NC(=O)CCN1CCCC(C)(C)C1	tim23-1 inh 73.9 | tim23-1 confirm inactive
CN(C)c1ccc(/C=N/n2c(COc3ccccc3)n[nH]c2=S)cc1	none
COc1ccc(N2CCN(CCNC(=O)CCC(=O)NNc3nc4ccccc4c4nc(C)nn34)CC2)cc1	none
O=C(N/N=C/c1cc(Br)cc(Br)c1O)c1cccc(N2CCCC2=O)c1	tim23-1 inh 50.8 | tim23-1 confirm 55.7
COc1ccc(CC(=O)N2CCc3cc(OC)c(OC)cc3C2O)cc1OC (stereo not given)	none
COc1ccc(OC)c(NC(=O)Nc2ccc(Cl)cc2)c1	tim23-1 inh 69.5 | tim23-1 confirm 66.7
O=C(OCC(=O)N1CCc2ccccc21)c1ccc([N+](=O)[O-])o1	tim23-1 inh 69.7 (no result: NALP1 inh) | tim23-1 confirm 73.2
Brc1csc2ncccc12	none
CCCCCc1ccc(-c2nnc(N)s2)cc1	none
C[C@@H]1C=CC(=O)O[C@@H]1c1ccc(C(F)(F)F)cc1	tim23-1 inh 57.1 (no result: PfHsp90 yeast 2) | tim23-1 confirm inactive
CC(=O)c1ccc(N2CCN(C(=O)c3ccc(Br)cc3)CC2)c(F)c1	tim23-1 inh 57 | tim23-1 confirm inactive
CCC(=O)Nc1cccc(-c2cnc3ccccc3n2)c1	none
COc1ccccc1[C@@H]1C(c2ccccc2)=NN(c2ccc(Br)cc2)[C@H]1C(=O)N1CCOC1=O	tim23-1 inh 52.8 (no result: NALP1 inh, NALP3 yeast inh) | tim23-1 confirm inactive
CC(C)(C)SCCNS(=O)(=O)c1ccc(Cl)cc1	none
